This is an account of results in PubChem BioAssay (EPA / NIEHS).

Test [1] can be described thus: CCTE_Shafer_MEA_dev_bursting_electrodes_number: CCTE's Neural Network Formation Assay for Number of Bursting Electrodes, Shafer Lab (AID 2284043; active means hit-call score of the fitted dose curve at least 0.9, where 1 is the maximum;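 on AC50: potency is for loss of bursting electrodes relative to DMSO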). An outline of the steps:
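Read-out is the per-well number of electrodes bursting at least once every 2 minutes, recorded on days 5, 7, 9 and 12 and collapsed by trapezoidal area under the curve. Cultures were primary rat cortical neurons on MEA plates, treated continuously from plating.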

Test [2] in a line: CCTE_Shafer_MEA_dev_per_burst_interspike_interval: CCTE's Neural Network Formation Assay for Burst Interspike Interval, Shafer Lab (AID 2284044).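 Further: mean spike spacing inside bursts as AUC over recordings on days 5 7 9 12.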 An outline of the steps: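 Primary rat cortical neurons on 48-well MEA plates, exposed from day 0 through day 12, treatment renewed at DIV 5 and 9. Within-burst interspike interval recorded days 5, 7, 9, 12, well-averaged, summarised as AUC; negative fit versus DMSO.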

A short description of test [3]: CCTE_Shafer_MEA_dev_burst_duration_mean: CCTE's Neural Network Formation Assay for Mean Burst Duration, Shafer Lab (AID 2284045). A digest of the protocol: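 Read-out: average first-to-last-spike interval within single-electrode bursts, averaged over bursting electrodes per well, then summarised as area under the curve across days 5, 7, 9 and 12. Developing rat cortical networks were exposed from day 0.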

Test [4] can be described thus: CCTE_Shafer_MEA_dev_inter_network_spike_interval_mean: CCTE's Neural Network Formation Assay for Mean Inter-network Spike Interval, Shafer Lab (AID 2284047).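 On AC50: potency for a decrease in mean inter-network spike interval below DMSO.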 An outline of the steps:
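Rat cortical cultures, 1.5 x 10^5 cells/well on 48-well MEA plates; continuous exposure days 0–12, medium and compound refreshed DIV 5, 9. Mean time between consecutive network-spike peaks; AUC across DIV 5/7/9/12; DMSO baseline, negative fitting direction.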

A short description of test [5]: CCTE_Shafer_MEA_dev_network_spike_number: CCTE's Neural Network Formation Assay for Number of Network Spikes, Shafer Lab (AID 2284048).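 Further: synchronized bursts across electrodes counted on days 5 7 9 12 and integrated as AUC.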 An outline of the steps: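 Developing networks of primary rat cortical neurons are treated over 12 days starting at plating, with media and compound fully replaced on DIV 5 and 9. Network spike counts from four recording days are integrated as trapezoidal AUC.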

Test [6] in a line: CCTE_Shafer_MEA_dev_spike_duration_mean: CCTE's Neural Network Formation Assay for Mean Spike Duration, Shafer Lab (AID 2284051).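 Further: mean network spike duration pooled as area under curve over DIV 5 to 12 recordings.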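 On AC50: potency for a decrease in mean network spike duration versus DMSO.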 An outline of the steps:
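Readout is the average length of network spikes, clustered firing across electrodes, summed over DIV 5, 7, 9 and 12 as area under the curve. Neurons from rat cortex developed networks on MEA plates under continuous 12-day exposure.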

A short description of test [7]: CCTE_Shafer_MEA_dev_network_spike_duration_std: CCTE's Neural Network Formation Assay for Standard Deviation of Network Spike Duration, Shafer Lab (AID 2284052).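 Further: hits are decreases in network spike duration SD versus DMSO vehicle.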 A digest of the protocol: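 Read-out is the trapezoidal area-under-the-curve across recordings made on days 5, 7, 9 and 12, fitted in the negative direction against DMSO baseline. Neurons were primary rat cortical cells treated from day 0, with treatment renewed at each feed.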

The nature of test [8]: CCTE_Shafer_MEA_dev_per_network_spike_spike_percent: CCTE's Neural Network Formation Assay for Percent of Spikes in a Network Spike, Shafer Lab (AID 2284054). An outline of the steps:
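Rat primary cortical cultures, 1.5 x 10^5 cells/well on MEA. Continuous compound exposure d0–12, medium/compound renewed DIV 5, 9. Network-spike spike % (0.05 s peak window), AUC over 4 recordings, DMSO baseline.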

Test [9] in a line: CCTE_Shafer_MEA_dev_LDH: CCTE's Lactate Dehydrogenase Assay for Cytotoxicity in the Neural Network Formation Assay, Shafer Lab (AID 2284068; active means hit-call score of the fitted dose curve at least 0.9, where 1 is the maximum;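 further: exposure for twelve days from plating with re-dosing on DIV 5 and 9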). An outline of the steps: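 Cytotoxicity companion to network-formation recordings: rat cortical neurons received compound over 12 days of development, re-dosed at DIV 5 and 9 feeds. Viability was inferred from LDH enzyme activity relative to DMSO.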

Test [10] in a line: CCTE_Shafer_MEA_dev_mutual_information_norm: CCTE's Neural Network Formation Assay for Mutual Information Normalization, Shafer Lab (AID 2284091). A digest of the protocol:
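Developing rat cortical networks on 16-electrode MEA wells are treated throughout formation (DIV 0–12). Shared electrode information is recorded four times, converted to area-under-curve, and fitted for decreases against DMSO vehicle.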

A short description of test [11]: CCTE_Shafer_MEA_dev_correlation_coefficient_mean: CCTE's Neural Network Formation Assay for Mean Correlation Coefficient, Shafer Lab (AID 2284093).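 On AC50: well mean pairwise spike train correlation integrated as AUC over recording days 5 to 12; potency fitted for loss of correlation relative to DMSO vehicle wells.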 An outline of the steps:
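Read-out: well-mean correlation coefficient of spike trains between electrode pairs, collapsed over four recording days as trapezoidal area-under-the-curve. Developing rat cortical neuron networks grown on MEAs received test chemical continuously from plating.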

The next test deals with DIO2 (gene 1734). As to the kind of experiment: CCTE_GLTED_hDIO2: CCTE's human Deiodinase 2 (DIO2) Inhibition Assay, Great Lakes Toxicology and Ecology Division (GLTED) Lab (AID 2284050; active means hit-call score of the fitted dose curve at least 0.9, where 1 is the maximum). A digest of the protocol: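 Cell-free human DIO2 enzyme was incubated with test chemical for 3 h; iodide liberated from substrate was then quantified by the Sandell-Kolthoff reaction (absorbance), run in triplicate. Loss of signal versus DMSO baseline indicated inhibition.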

Another test relates to DIO3 (gene 1735). As to the kind of experiment: CCTE_GLTED_hDIO3: CCTE's human Deiodinase 3 (DIO3) Inhibition Assay, Great Lakes Toxicology and Ecology Division (GLTED) Lab (AID 2284055; active means hit-call score of the fitted dose curve at least 0.9, where 1 is the maximum;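 further: potency is for inhibition seen as loss of released iodide signal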). An outline of the steps:
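Cell-free assay with human DIO3 enzyme produced by adenovirus expression; enzyme incubated with test chemical for 3 hours. Liberated iodide then measured by Sandell-Kolthoff absorbance; loss of signal versus DMSO baseline indicates inhibition, run in triplicate.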

A short description of test [12]: CCTE_Shafer_MEA_acute_LDH: CCTE's Lactate Dehydrogenase Assay for Cytotoxicity in the Neural Acute Assay, Shafer Lab (AID 2284086; active means hit-call score of the fitted dose curve at least 0.9, where 1 is the maximum;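 further: active means LDH release rises above DMSO vehicle level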). An outline of the steps:
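Primary rat cortical neurons on 48-well MEA plates, treated on day 13 or 15 post-plating. After the 40-min recording with compound, medium LDH release was read by absorbance at 490 nm. Gain of signal was fitted against DMSO negative control.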

A short description of test [13]: CCTE_Shafer_MEA_dev_AB: CCTE's Alamar Blue Assay for Cytotoxicity in the Neural Network Formation Assay, Shafer Lab (AID 2284083; active means hit-call score of the fitted dose curve at least 0.9, where 1 is the maximum;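 further: resazurin reduction fluorescence as viability of cultured neurons; twelve days of exposure from plating with re-dosing on DIV 5 and 9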). A digest of the protocol:
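Fluorescent resazurin reduction serves as the viability read-out, with DMSO as negative control and baseline. Cells were primary rat cortical neurons grown on MEA plates and dosed from day 0 to day 12, treatment renewed on DIV 5 and 9.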
In general terms: Alamar Blue is a resazurin reagent that responds to reducing activity.

A short description of test [14]: IUF_NPC1b_proliferation_BrdU_72hr: Leibniz Research Institute for Environmental Medicine (IUF) 72-hour Neural Progenitor Cell Bromodeoxyuridine (BrdU) Proliferation Assay (NPC1b) (AID 2284207). A digest of the protocol:
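Proliferation of primary human neural progenitor cells: 72 h compound treatment at 37C, 5% CO2, pH 7.2-7.6, in EGF/FGF-containing medium. Readout is BrdU uptake (last 16 h) by chemiluminescent ELISA, normalised to DMSO.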

The nature of test [15]: IUF_NPC1a_proliferation_area_72hr: Leibniz Research Institute for Environmental Medicine (IUF) 72-hour Neural Progenitor Cell Proliferation Area Assay (NPC1a) (AID 2284208). An outline of the steps: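 Single 0.25–0.35 mm human fetal neural progenitor spheres in proliferation medium with EGF and FGF, exposed 72 h from plating without renewal at 37C, pH 7.2-7.6. Sphere area growth measured by automated phase-contrast imaging, relative to DMSO.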

The nature of test [16]: IUF_NPC1_viability_72hr: Viability Assessment at 72 hours in the Leibniz Research Institute for Environmental Medicine (IUF) Neural Progenitor Cell Proliferation Assay (NPC1) (AID 2284209). A digest of the protocol:
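Human fetal-cortex neural progenitor spheres (0.25–0.35 mm, one per well) grown in EGF/FGF proliferation medium at 37C, pH 7.2-7.6, exposed 72 h without renewal; viability read as alamar blue resazurin-to-resorufin fluorescence relative to DMSO.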

The nature of test [17]: CCTE_Mundy_HCI_Cortical_Synap_Neur_Matur_NeuriteSpotCountPerNeuriteLength: CCTE's Synaptogenesis and Neurite Maturation Assay in rat cortical cells for Neurite Spot Count per Neurite Length, Mundy Lab (AID 2284210). A digest of the protocol: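 Primary rat cortical neurons, compound exposure DIV 7–12, 288.33 h endpoint. Hoechst, anti-MAP2 and anti-synaptophysin labelling; neurite-associated puncta per neurite length scored by automated imaging relative to DMSO controls.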

Results filed as inconclusive are left out. Calls of active or inactive are those of the source. How the source made its calls, unless noted: active means hit-call score of the fitted dose curve at least 0.9, where 1 is the maximum; inactive means score below 0.9.

`O=S(=O)(OCC(F)F)C(F)(F)F`: the call in test [1], in test [2], in test [3], in test [4], in test [5] and in [6] was inactive. The compound was classed as inactive in test [7], in test [8], in test [9], in test [10] and in test [11].

Consider `FC(F)(F)C(F)(F)CNCC(F)(F)C(F)(F)F`, for which the compound was called inactive in test [1], in [2], in test [3], in [4], in test [5] and in [6]. Besides, the outcome in [7], in [8], in [10] and in [11] was inactive.

Take `CCN(Cc1cccc(S(=O)(=O)O)c1)c1ccc(C(=C2C=CC(=[N+](CC)Cc3cccc(S(=O)(=O)O)c3)C=C2)c2ccc(O)cc2S(=O)(=O)[O-])cc1`: the figures for the half-maximal activity concentration (AC50) in the test on DIO2 (gene 1734) and in the test with DIO3 (gene 1735) were 48.5 µM (active) and 51.3 µM (active), respectively.

Consider `O=S(=O)(OCCOC(F)(F)F)C(F)(F)F`, for which the compound was classed as inactive in [2], in test [3], in test [4], in test [5], in test [6] and in test [7]. The compound was called inactive in [8], in [10] and in [11].

On to `CCCCCCOC(=O)c1ccccc1O`, for which the result in [12] was inactive.

On to `O=C(O)C=C(C(F)(F)F)C(F)(F)F`, for which the result in test [1], in test [2], in test [3], in test [5], in test [6] and in [7] was inactive. The compound was classed as inactive in [8], in test [9], in test [10] and in test [11]. Besides, the half-maximal activity concentration (AC50) in test [4] is 15 µM (active).

Turning to `CC(C)(C)C(=O)CC(=O)C(F)(F)C(F)(F)C(F)(F)F`, the concentration at half-maximal activity (AC50) in [1] is 15 µM (active); in test [6] it was 26 µM (active); in test [8], 22.5 µM (active); in test [9], 21.9 µM (active); in test [13] it was 23.9 µM (active); in test [11], 24.1 µM (active). Further, the result in test [2], in test [3], in test [4], in test [5], in test [7] and in [10] was inactive.

Turning to `OCCCC(F)(F)C(F)(F)C(F)(F)F`, the compound was called inactive in test [2], in [3], in test [4], in test [5], in [6] and in test [7]. Moreover, the compound was called inactive in test [8], in test [9], in test [10] and in test [11].

`OC[C@@H](O)[C@@H](O)[C@H](O)[C@@H](O)CO`: the compound was classed as inactive in test [1], in test [2], in test [3], in [4], in [5] and in test [6]. Besides, the result in test [7], in [8], in test [9], in [13], in test [10] and in test [11] was inactive. In addition, the compound was classed as inactive in [14], in test [15], in test [16] and in test [17].

Consider `FC(F)(F)C(F)(F)C(F)(F)C(F)(F)C(F)(F)C(F)(F)CC1CO1` (configuration not stated), for which the compound was called inactive in test [2], in test [3], in test [4], in [5], in test [6] and in test [7]. Besides, the compound was classed as inactive in test [8], in test [10] and in [11].

Turning to `O=C(O)C(F)(F)C(F)(F)C(F)(F)C(F)(F)C(F)(F)C(F)(F)C(F)(F)C(F)(F)C(F)(F)C(F)(F)C(F)(F)C(F)(F)F`, the AC50 in the test on DIO2 (gene 1734) was 74.9 µM (active); in the test with DIO3 (gene 1735), 32.8 µM (active).

As for `O=C(Cl)C(F)(F)C(F)(F)C(F)(F)C(F)(F)C(F)(F)C(F)(F)C(F)(F)C(F)(F)F`, in the test on DIO2 (gene 1734), the AC50 is 69.4 µM (active).

With `OCC(F)(F)C(F)(F)C(F)(F)C(F)(F)C(F)(F)C(F)F`, the compound was called inactive in [1], in test [2], in test [3], in test [4], in [5] and in test [6]. Further, the outcome in [7], in test [8], in test [9], in test [13], in test [10] and in [11] was inactive.

Consider `COC(=O)CCC(F)(F)C(F)(F)C(F)(F)C(F)(F)F`, for which the outcome in [2], in test [3], in test [4], in [5], in test [6] and in test [7] was inactive. Also, the call in test [8], in [9], in test [10] and in test [11] was inactive.

For the compound `c1ccc(B(c2ccccc2)c2ccccc2)cc1`, the AC50 with DIO2 (gene 1734) is 57.7 µM (active); in the test with DIO3 (gene 1735), 100 µM (active).

On to `O=C(O)C(F)(F)C(F)(F)C(F)(F)C(F)(F)C(F)(F)C(F)(F)C(F)(F)C(F)(F)Cl`, for which the compound was classed as inactive in test [1], in [2], in test [3], in [4], in test [5] and in test [6]. For the same compound, the result in [7], in test [8], in test [9], in [10] and in test [11] was inactive. For the same compound, the AC50 in the test on DIO2 (gene 1734) was 100 µM (active).

With `N=C(N)C(F)(F)C(F)(F)C(F)(F)C(F)(F)C(F)(F)C(F)(F)C(F)(F)F`, the outcome in [1], in test [2], in test [3], in test [4], in [5] and in [6] was inactive. For the same compound, the outcome in test [7], in test [8] and in test [10] was inactive. Besides, the AC50 in test [9] was 24.5 µM (active); in test [13], 23.9 µM (active); in test [11], 15 µM (active).

In general, AC50 refers to the concentration at which the activity in the assay is half-maximal.
